Bioassay records (PubChem BioAssay)
Rows were chosen to be rich in hits. Some 1.2% of all compounds tested hit in one or more screens of this group.
gsp antagonist – antagonizes gsp, the McCune-Albright syndrome mutation | AID 624288 | actives 0.4% (n = 340,000) | gsp-mutant cells, cAMP HTRF, 30 min | Potency, µM (titrated, usually from 76.9 µM), for the others: at the highest dose activity change, negative = inhibition, most hits filed as inhibitors; calls by dose curve; cell line not stated here;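 also: intracellular cAMP measured with PDE inhibitor Ro 20-1724 present during compound exposure; potency is read from the fitted curve at half-maximal effect; % is scaled to controls: 0 for no effect and ±100 for the full control effect; nearly all actives have a fitted effect of over 65% in size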
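Cells, 2000/well, grown 16–24 h in DMEM 10% FBS with 0.5 mg/ml G418, then compounds plus […] (300 uM addition stock), 30 min at 37C. cAMP read by HTRF (cAMP-d2 and anti-cAMP antibody-K in lysis buffer) after 30 min RT.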
CCT modulator – cytosolic chaperonin activity modulation | purified chaperonin ATPase assay, HTRF ADP detection, 30 min | activity change, % (concentration not given with the values), hits read low | actives 0.3% (n = 360,000); in the data active = activity change below about -30%; also: % is scaled to controls: 0 for no effect and ±100 for the full control effect
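TRiC (40 or 20 nM final, by batch activity) in 30 mM Tris pH 7.4, 100 mM KCl, 5 mM MgCl2, 1 mM DTT was treated with compound at 76 uM single dose, then 10 uM ATP, 30 min at 37 °C. ADP was read by HTRF Transcreener.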
TSHR antag – antagonists of human thyroid stimulating hormone receptor. actives 0.2% (n = 330,000). activity change, negative = inhibition, % at 11.5 µM. AID 504810. TSHR-expressing cells, TSH-stimulated cAMP HTRF, 2 h; stronger effect = lower value. P16473;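 active = activity change below a set negative limit, meaning inhibition stronger than a set level, cut at about -70% in these data; inconclusive = activity change between two set negative limits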; also: % is scaled to controls: 0 for no effect and ±100 for the full control effect
Target sequence (P16473 whole entry, looked up): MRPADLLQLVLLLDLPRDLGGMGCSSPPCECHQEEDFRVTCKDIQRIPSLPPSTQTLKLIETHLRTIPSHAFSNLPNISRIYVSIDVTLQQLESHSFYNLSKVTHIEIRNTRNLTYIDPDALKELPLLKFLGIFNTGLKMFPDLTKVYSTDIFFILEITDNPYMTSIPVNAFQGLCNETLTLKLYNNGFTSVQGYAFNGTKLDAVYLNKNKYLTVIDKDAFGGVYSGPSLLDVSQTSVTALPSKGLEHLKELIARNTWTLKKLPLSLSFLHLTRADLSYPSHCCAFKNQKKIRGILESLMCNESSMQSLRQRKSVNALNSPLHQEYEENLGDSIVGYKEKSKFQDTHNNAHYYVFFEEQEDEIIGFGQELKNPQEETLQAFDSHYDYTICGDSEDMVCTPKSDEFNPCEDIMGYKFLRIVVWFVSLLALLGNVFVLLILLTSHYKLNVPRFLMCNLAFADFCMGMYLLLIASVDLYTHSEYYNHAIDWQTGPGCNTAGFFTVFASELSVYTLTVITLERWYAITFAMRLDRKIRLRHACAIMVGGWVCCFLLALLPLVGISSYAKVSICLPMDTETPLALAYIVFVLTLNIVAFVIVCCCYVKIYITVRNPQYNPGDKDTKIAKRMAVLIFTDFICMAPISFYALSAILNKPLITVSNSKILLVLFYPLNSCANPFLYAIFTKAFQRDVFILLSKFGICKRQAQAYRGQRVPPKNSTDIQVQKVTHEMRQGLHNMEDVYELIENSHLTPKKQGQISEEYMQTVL
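TSHR-expressing cells, 200/well, pre-treated with compound, then stimulated with EC80 TSH (4nM final) for 2 hours at 37 deg C. cAMP measured by competitive HTRF: anti-cAMP cryptate antibody in lysis buffer plus cAMP-d2, read after 30 minutes at room temperature.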
gsp ag – activates gsp, the McCune-Albright syndrome mutation | gsp mutant cells, cAMP HTRF, 30 min | Potency, µM (series often up to 76.9 µM), for inactives: at the highest dose activation (cAMP increase), most hits filed as activators | actives 0.13% (n = 340,000) | AID 624287; active = well fitted activation curve with a large enough effect; inconclusive = small, poorly fitted or top-dose-only effect, or another doubt; inactive = no such curve, though single readings can be large or run the other way; cell line not stated here;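 also: phosphodiesterase inhibitor Ro 20-1724 added with compounds to block cAMP breakdown; potency is read from the fitted curve at half-maximal effect; nearly all actives have a fitted effect of over 60% in size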
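Cells in DMEM/10% FBS with G418 were pretreated with compounds in DMSO plus […] (300 uM stock) for 30 min at 37C. cAMP was measured by HTRF (cAMP-d2 plus anti-cAMP antibody-K) after 30 min at room temperature.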
Mm-Cpn inhibitor – M. maripaludis TRiC chaperonin inhibition; purified Mm-Cpn ATPase, ADP Transcreener TR-FRET; Potency, µM (doses to about 76.9 µM), inactives show at the top dose activity, negative = inhibition, actives largely listed as inhibitors; actives 0.031% (n = 330,000); AID 504842; active = well fitted inhibition curve with a large enough effect; inconclusive = small, poorly fitted or top-dose-only effect; also: potency is read from the fitted curve at half-maximal effect; % is scaled to controls: 0 for no effect and ±100 for the full control effect; nearly all actives have a fitted effect of over 80% in size
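Compound-treated chaperonin, 25 nM final, turns over 10 uM ATP at 37°C for 30 min following a 10 min preincubation; ADP generated competes with ADP-d2 for Eu-cryptate antibody, lowering FRET.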
uPA generation – blocks generation of uPA at the cell surface; actives 0.31% (n = 330,000); Potency, µM (doses to about 38.3 µM), inactives show top-dose activity change, negative = inhibition, usual class: inhibitors; cell surface uPA generation assay, qHTS; active = well fitted inhibition curve with a large enough effect; inconclusive = small, poorly fitted or top-dose-only effect; inactive = no such curve, though single readings can be large or run the other way; tested in mouse RAW 264.7 cells; also: potency is read from the fitted curve at half-maximal effect; % is scaled to controls: 0 for no effect and ±100 for the full control effect; nearly all actives have a fitted effect of over 55% in size
* hit, by the source's call; ? = inconclusive; · = no result given; [ ] = another dose, or the depositor's remark.

SMILES	gsp antagonist	CCT modulator	TSHR antag	gsp ag	Mm-Cpn inhibitor	uPA generation
O=C(NCc1ccc2c(c1)OCO2)c1ccc(S(=O)(=O)C(F)F)cc1	-2%	0	-3	-22%	1%	-3%
O=C(Nc1nc2ccccc2s1)NC1CCCCC1	-11%	-1	-6	-24%	3%	7.9µM*
CC1CCN(C(=O)CSc2nc3ccccc3s2)CC1	-5%	-3	-12	-59%	-2%	3%
O=C(CCl)Nc1ccc(-c2ccccc2)cc1	-24%	2	5	6%	-1%	?
CN1c2ccccc2C(O)=C(C(=S)Nc2ccc(Cl)cc2)S1(=O)=O	28µM*	0	-31	3%	0%	-1%
CC(C)(C)c1cc(-c2csc(Nc3ccccc3)[n+]2Cc2ccc(C(=O)O)cc2)cc(C(C)(C)C)c1O	32µM*	-3	-11	8%[15.4 µM]	-5%	3%
O=C(O)CC/C(=N/NC(=O)CNC(=O)Cc1ccccc1)c1ccccc1	8%	0	11	-8%	0%	13%
O=C(N/N=C/c1cc([N+](=O)[O-])ccc1O)c1cccc2cc[nH]c12	-4%	-2	-10	13%	-1%	4.5µM*
Cc1cc2nnc(SCC(=O)Nc3cc(S(=O)(=O)N4CCOCC4)ccc3Cl)n2c2ccccc12	-6%	-53*	-8	-10%	-5%	0%
COc1ccccc1N1CCN(Cc2cc(=O)c(OCC(=O)NC(C)C)co2)CC1	8%	0	-7	20%	3%	4%
O=C(Nc1ccc2nc(-c3ccco3)c(-c3ccco3)nc2c1)NC1CC1	-14%	-2	-7	10%[15.4 µM]	-7%	-3%
CN(Cc1cn(C)nc1-c1ccc(Oc2ccccc2)cc1)Cc1cnc2ccccn12	40µM*	-1	-14	?	0%	-3%
C[n+]1c2n(c3ccccc31)N=C(c1ccc(Cl)cc1)CS2	-8%	2	-4	24%	1%	-13%
CCOc1cc(CNc2ccc(N3CCCCC3)cc2)cc(Br)c1OCC(=O)NC(C)(C)C	-9%	-1	-4	-2%	-2%	-3%
CC1CCN(S(=O)(=O)c2ccc(Cl)cc2)CC1	50µM*	-43*	-8	-2%	1%	·
N#C/C(=C\c1ccc[nH]1)C(=O)Nc1ccccc1Cl	32µM*	0	-1	?	0%	-3%
CC(C)(C)C(=O)NC(=S)NNC(=O)c1ccc(-c2ccccc2)cc1	5%	2	-81*	0%	1%	?
CCOC(=O)c1ccccc1NC(=O)Cn1cnc2c1c(=O)n(C)c(=O)n2C	13%	-1	3	28µM*	-1%	-5%
O=[N+]([O-])c1nn(-c2ccccc2)n(O)c1=NCCc1ccccc1	-17%	0	10	-18%	1%	-10%
COc1ccc(Cc2nnc(NC(=O)CSc3ccc(C)cc3)s2)cc1	11%	-41*	2	-21%	0%	-2%
CCOc1ccc(CCNC(=O)c2[nH]c(C)c(C(C)=O)c2CC)cc1OCC	-7%	-4	-12	?	1%	3%
CN(c1ccc(F)cc1)S(=O)(=O)c1ccc(Cl)c(C(=O)OCC(=O)NCc2ccco2)c1	-20%	-31*	3	-8%	-2%	0%
CCc1ccc(/C=C/c2c([N+](=O)[O-])c(=O)n(C)c(=O)n2C)cc1	?	3	4	8%	-2%	6.3µM*
COc1ccccc1OC(C)C(=O)N1CCc2ccccc21 (centres undefined)	-6%	-1	-2	?	3%	-17%
O=c1[nH][nH]c(-c2ccccc2O)c1C(C[N+](=O)[O-])c1ccc(Cl)cc1Cl (centres undefined)	9%	1	-1	1%	1%	4%
SMILES	gsp antagonist	CCT modulator	TSHR antag	gsp ag	Mm-Cpn inhibitor	uPA generation
O=C(NC1CCCC1)C(c1ccncc1)N(C(=O)c1ccco1)c1ccc(F)c(Cl)c1 (centres undefined)	4%	-36*	16	17%[15.4 µM]	2%	3%
O=C(NC1CCCCC1)C(c1ccncc1)N(C(=O)c1ccco1)c1ccc(F)cc1 (centres undefined)	-6%	0	-8	7%[15.4 µM]	0%	3%
CCn1c(COc2ccccc2C)nnc1SCc1nc2ccccc2c(=O)[nH]1	·	·	-16	·	-4%	·
CCN(CC)CCn1c(NCc2ccc(C)o2)nc2ccccc21	0%	0	-3	-12%[15.4 µM]	2%	-6%
Cc1cnc(NC(=O)Nc2ccc(Cl)cc2)s1	5%	-1	-22	27%	-1%	2.2µM*
CN(C(=O)CSc1n[nH]c(N)n1)C1CCCCC1	17%	-1	·	?	-6%	7%
Cc1ccc2nc(C)c(C(=O)NN=C3CCCCCC3)n2c1	6%	-3	14	?	0%	4.5µM*
CCOc1ccc(C2CC(=O)c3c([nH]c(C(=O)OC)c3C)C2)cc1OC (centres undefined)	-11%	-1	·	0%	·	-4%
Cc1ccc(Sc2ccc(NC(=O)c3ccc(S(C)(=O)=O)cc3Cl)cc2)cc1	24%	-2	9	32µM*	0%	·
CCOc1ccc(NC(=O)Nc2cc(C(C)C)c(O)cc2C)cc1	-10%	-2	-4	8%[15.4 µM]	3%	3%
Cc1cccc(Nc2ncccc2C(=O)O)c1C	-17%	-2	13	·	1%	-2%
O=C(Cc1ccccc1)Nc1cccc(N2C(=O)C=CC2=O)c1	9%	2	-71*	17%	-1%	-4%
CC1CCc2sc(C(=O)NCC3CCCO3)cc2C1 (centres undefined)	17%	2	-3	-5%[15.4 µM]	-1%	-5%
COc1ccc(OC(=O)c2ccc3nsnc3c2)cc1	9%	-48*	5	9%	1%	-4%
CC(C)CNC(=O)C1(C)CCCN1C(=O)Cc1cccc2ccccc12 (centres undefined)	·	-2	·	·	·	·
Fc1cccc(CSc2ccc3nnc(-c4cccnc4)n3n2)c1	22%	-30*	8	27%[15.4 µM]	-1%	-4%
CCC(=O)NC(c1cc(Cl)c2cccnc2c1O)C1CC1 (centres undefined)	·	·	-19	·	-2%	13µM*
Cc1cc(C)cc(OCC(=O)OCC(=O)NCc2cccs2)c1	6%	-1	9	?	-4%	-1%
Fc1ccc2[nH]c3c(N4CCN(c5ccccc5)CC4)ncnc3c2c1	?	1	-89*	17%	-1%	-9%
